Compound activity as filed in PubChem BioAssay.
PNC inhibitor = blocks assembly of the perinucleolar compartment | PC3M PTB-GFP, PNC prevalence imaging, 16 h; stronger effect = lower value | activity change (PNC), negative = inhibition, % at 10 µM | 3.1% of 140,000 active;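 active means readout at or below -70, meaning at least 70% loss of cells showing the perinucleolar compartment, a nuclear body marking cancer cells; inconclusive means readout between -30 and a set limit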;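 further: plate controls were DMSO wells for no effect and camptothecin positive control wells for full effect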
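PC3M cells stably expressing PTB-GFP, 750–1000 cells/well, treated 16 h at 37 °C with compound (23 nl of library stock), in duplicate. After paraformaldehyde fixation and Hoechst stain, imaged at 20x; PNC prevalence scored by image analysis.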
ALDH1A1 block = inhibitors of human aldehyde dehydrogenase 1A1; Purified ALDH1A1, NADH fluorescence, propionaldehyde substrate; Potency, µM (highest dose often 75.3 µM), for the others: at the highest dose activity, negative = inhibition, actives largely listed as inhibitors; 7.3% of 220,000 active;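 further: potency means the concentration at half of the fitted maximal effect; plate controls were no enzyme wells and a reference inhibitor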
Target sequence (P00352 whole entry, looked up): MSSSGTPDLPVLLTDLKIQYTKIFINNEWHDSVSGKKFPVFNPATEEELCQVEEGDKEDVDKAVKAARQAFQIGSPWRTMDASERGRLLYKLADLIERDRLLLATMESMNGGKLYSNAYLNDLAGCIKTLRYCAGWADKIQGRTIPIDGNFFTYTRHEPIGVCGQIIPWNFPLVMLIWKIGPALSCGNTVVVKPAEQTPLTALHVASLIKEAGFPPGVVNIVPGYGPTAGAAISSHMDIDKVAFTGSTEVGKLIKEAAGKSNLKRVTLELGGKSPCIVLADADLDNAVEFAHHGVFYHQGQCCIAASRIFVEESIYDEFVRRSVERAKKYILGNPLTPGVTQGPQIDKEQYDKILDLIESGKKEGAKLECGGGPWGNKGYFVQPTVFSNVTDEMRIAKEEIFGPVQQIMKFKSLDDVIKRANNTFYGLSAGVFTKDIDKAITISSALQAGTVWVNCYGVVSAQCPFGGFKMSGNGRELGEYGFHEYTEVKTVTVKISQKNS
HPGD inh = HPGD (human) dehydrogenase inhibition | 4.3% of 150,000 active | Potency, µM, for the others: at the top dose activity change, negative = inhibition, actives largely listed as inhibitors | P15428 | purified HPGD, NADH fluorescence kinetic, PGE2 substrate; further: potency means the concentration at half of the fitted maximal effect
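NADH formation kinetics: reaction with 30 uM PGE2 and 1 mM NAD+ (final), 20 nM enzyme, Tris-HCl pH 8 with Tween 20, after 15 min compound preincubation at room temperature. Fluorescence change, last versus first of five reads.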
Starred values were filed as active, the others as inactive; u = inconclusive; x = not tested or not shown; [ ] = another dose, or the depositor's remark. Most compounds without a hit are left out; they make up all but 11% or so of the library. Unless noted, the call rests on the fitted dose curve; in most records, active means well fitted inhibition curve with a large enough effect (not every such curve was filed as active); inconclusive means small, poorly fitted or top-dose-only effect, or another doubt; inactive means no such curve, though single readings can be large or run the other way. Unless noted, on the % scale 0 is the no-effect control and ±100 the full control effect.

SMILES | PNC inhibitor | ALDH1A1 block | HPGD inh
CCC(C)C(NC(=O)/C(=C\c1ccccc1)NC(=O)c1ccc(OC)cc1)C(=O)O (stereo unspecified) | x | 3% | x
O=C(CCCNC(=O)/C(=C/c1ccc(F)cc1)NC(=O)c1ccccc1)OCc1ccccc1 | 26 | -6% | -14%
Cc1cc(C)n2nc(CC(=O)NCc3ccc(F)cc3)nc2n1 | 48 | 7% | -8%
CCOc1cc(S(=O)(=O)Nc2ccc(Cl)cn2)ccc1Cl | u | -12% | 0%
CCCN(C(=O)Cn1ncc2c(=O)oc3ccccc3c21)c1cccc(C)c1 | -25 | 11µM* | 3%
COc1ccc(CNc2ccnc(-c3c(C)noc3C)n2)c(OC)c1 | x | -12% | x
CCOc1ccc(NC(=S)NCc2ccc3[nH]c(C)cc3c2)cc1 | x | -2% | x
Cn1c(-c2ccco2)n[nH]c1=S | x | 8% | x
N#C/C(=N\Nc1ccc(S(=O)(=O)N2CCCCCC2)cc1)C(N)=S | x | 8.9µM* | x
Cn1c(Cc2ccccc2)nnc1SCc1ccc(C(=O)O)cc1 | -11 | -10% | -1%
CCCCn1c(N2CCC(Cc3ccccc3)CC2)nc2c1c(=O)[nH]c(=O)n2C | u | u | -1%
Cc1cc(Cl)ccc1OCC(=O)N1CCCCC1 | -3 | -14% | 28µM*
O=C(N/N=C/c1ccco1)c1cnccn1 | 17 | -3% | -13%
Cc1ccc(-c2nnn(CC(=O)Nc3cccc4cccnc34)n2)o1 | 38 | u | -28%
CCC(=O)Nc1cccc(NC(=O)c2ccc(C)cc2Cl)c1 | x | 6% | x
COc1ccc(Cn2c(SCc3ccc(C)cc3)nc3cc(OC)c(OC)cc3c2=N)cc1Cl | 16 | u | -21%
CC(C)N1C(=O)CC(Nc2ccc(N3CCOCC3)cc2)C1=O (stereo unspecified) | 16 | u | -8%
CCCC(=O)NC(c1ccc(OC)cc1)c1ccc2cccnc2c1O (stereo unspecified) | x | 12% | x
Cc1ccc(NC(=O)c2c(C(=O)Nc3ccccc3)sc3nc(C)cc(=O)n23)cc1 | x | 4.5µM* | x
Cc1cccc(N2CCN(C(=O)c3ccc4c(c3)OCCO4)CC2)c1C | x | 10% | x
CC(=O)NS(=O)(=O)c1ccc(NC(=O)/C=C/c2ccccc2)cc1 | x | -2% | x
CCOC(=O)CCN1C(=O)[C@H]2[C@H]3[C@H](O)[C@H](O)C/C(=N/NC(=O)OCc4ccc(OC)cc4)[C@@H]3CC[C@@H]2C1=O | x | -10%[13.5 µM] | x
C#CC1(O)CC(C)NCC1(C)CCC#N (stereo unspecified) | -17 | 14% | -4%
CCC(C)NC(=O)CC(c1ccccc1)c1cc(C)ccc1O (stereo unspecified) | x | 5% | x
O=C(Oc1ccccc1/C=C\C(=O)c1cc2ccccc2o1)c1cccc(F)c1 | u | 8.9µM* | u
SMILES | PNC inhibitor | ALDH1A1 block | HPGD inh
S=C(c1ccc2c(c1)OCO2)N1CCCC1 | -10 | 6% | -9%
COC(=O)c1ccc(NC(=O)C2C3CCC(C3)C2C(=O)O)cc1 (stereo unspecified) | -9 | u | -14%
O=S(=O)(c1ccc(S(=O)(=O)N2CCN(Cc3ccccc3)CC2)cc1)N1CCOCC1 | 23 | 14% | 5%
O=C(CCC(=O)N(c1ccc(F)cc1)C(C(=O)NC1CCCC1)c1ccncc1)Nc1cccnc1 (stereo unspecified) | -27 | 3% | -2%
COC(=O)c1[nH]nc2c1C(=O)N(Cc1ccccc1)C2=O | 26 | u | 10µM*
CC(C)c1ccc(S(=O)(=O)N2CCN(C(C)C(=O)Nc3ccccc3-c3ccccc3)CC2)cc1 (stereo unspecified) | 23 | 2.8µM* | -7%
NC(=O)CSc1nnnn1-c1ccc2c(c1)OCCO2 | 4 | 0% | 2%
N#CCN1CCC(c2cc(-c3ccco3)n[nH]2)CC1 | x | 22µM* | x
N=c1c2c(-c3ccccc3)c(-c3ccccc3)n(Cc3ccco3)c2ncn1Cc1ccco1 | 19 | -1% | -2%
Cc1ccc(CNC(=O)C(Cc2ccccc2)NS(=O)(=O)c2ccc(Br)s2)cc1 (stereo unspecified) | 7 | -10% | -4%
CCc1cc(OCCCCNCc2ccccc2)ccc1Cl | u | -4% | -2%
O=C(C(c1ccccc1)c1ccccc1)N1CCOCC1 | 24 | -8% | -18%
O=C(/C(=C/c1ccccc1)c1ccccc1)N1CCCCC1 | 100 | 4% | 0.71µM*
CCOC(=O)c1cc2c(nc1NC(=S)Nc1ccccc1)CC(C)(C)OC2 | -82* | 14µM* | -4%
Cn1c(-c2ccc(Cl)cc2)cnc1N | -25 | 10% | -5%
CC(C)(C)c1cc(CSC(=S)NC2CCS(=O)(=O)C2)c(Br)c(C(C)(C)C)c1 (stereo unspecified) | x | -9% | x
CCCCOC(=O)C1CN(c2ccccc2)N=C1C(=O)OCC (stereo unspecified) | u | -2% | u
CCc1ccc(NC(=S)Nn2cnnc2)cc1 | x | 1.4µM* | x
COc1cc2cc(C(=O)O)[nH]c2c(OC)c1OC | -97* | u | u
O=C(NCCc1cccs1)C1CC(c2c(Cl)cccc2Cl)=NO1 (stereo unspecified) | u | -1% | 14µM*
CCCC(c1nnnn1Cc1ccco1)N1CCN(C2CCCC2)CC1 (stereo unspecified) | 5 | -4% | -7%
Cc1cc2ccccc2n1CCNC(=O)c1ccc(S(=O)(=O)N2CCCCC2)cc1 | 69 | 3.2µM* | -19%
CCn1c(SCC(=O)NC2CCCCC2)nnc1-c1cc2cccc(OC)c2o1 | -20 | u | 20µM*
COc1ccc(C2C3=C(CCCC3=O)Nc3nc(C(F)(F)F)nn32)cc1OC (stereo unspecified) | -23 | u | u
O=C(CN(c1ccc(F)cc1)S(=O)(=O)c1ccc2c(c1)OCCO2)NCc1ccccn1 | -14 | -7% | -5%
SMILES | PNC inhibitor | ALDH1A1 block | HPGD inh
O=C(NC(NC(=S)Nc1c(Cl)cccc1Cl)C(Cl)(Cl)Cl)c1cccc([N+](=O)[O-])c1 (stereo unspecified) | u | 18µM* | -7%
O=C(CSc1ncn(-c2ccccc2)n1)Nc1nc2c(s1)CCCC2 | -22 | 28µM* | u
Cc1cc(-c2nnc(CCC(=O)N(CC3CCC3)CC3CCCO3)o2)no1 (stereo unspecified) | x | 10% | x
CCCS(=O)(=O)N1CCN(C(=O)COc2ccc(-c3ccccc3)cc2)CC1 | -88* | u | -11%
CCOc1ccc(Br)cc1CN(CC)CC | x | 15% | x
CC(=O)NN1C(=O)/C(=C/c2ccc(Br)o2)SC1=S | 32 | 25µM* | u
O=[N+]([O-])c1ccc(NCCCNS(=O)(=O)c2ccc(Cl)cc2)c(Cl)c1 | -21 | 1% | -14%
CCOC(=O)C1=C(c2ccccc2)N2CCS(=O)(=O)N=C2S1 | -83* | 7% | -6%
CC(C)Oc1nnnn1-c1ccccc1 | u | -1% | -13%
CC(=O)NCCNc1nc(-c2cccnc2)nc2ccccc12 | x | 1% | x
S=C(S)NCCN1CCNCC1 | x | -3%[13.5 µM] | -18%
O=c1onc(-c2ccc(Cl)cc2)n1Cc1ccc(F)cc1 | 44 | u | -2%
Cc1ccc(C(=O)NC(=S)Nc2ccc(NC(=O)c3cccs3)cc2)cc1[N+](=O)[O-] | u | 13µM* | -13%
O=C(Nc1ccc(S(=O)(=O)NCCc2ccccc2)cc1)c1ccco1 | -15 | u | -24%
